Source: PubChem BioAssay AID1159580 (chemical genetic matrix, 2015)
The campaign covered roughly 5,500 compounds. About 2,000 (36%) were called active. Not shown: some 18% with an inconclusive outcome. Rule as the data show it: active = normalized growth mostly below about 0.91 (no sharp cut-off); inconclusive = no clear call, values can overlap the other calls; inactive = mostly above about 0.92. Some of the results follow.

Experiment: chemical genetic growth profiling, strain panel (AID 1159580);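 also: tested at 20 µM; growth read once vehicle control cultures reached saturation at 30 °C; 1 = growth at the plate median or of vehicle wells; lower values mean less growth of the strain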
Settings: growth OD
[1] = S. cerevisiae deletion strains, locus YAL013W, strain DEP1, stronger effect = lower value
[2] = S. cerevisiae deletion strains, locus YDL101C, strain DUN1, stronger effect = lower value
[3] = S. cerevisiae deletion strains, locus YDR150W, strain NUM1, stronger effect = lower value
[4] = S. cerevisiae deletion strains, locus YEL061C, strain CIN8, stronger effect = lower value
[5] = S. cerevisiae deletion strains, locus YGR078C, strain PAC10, stronger effect = lower value
[6] = S. cerevisiae deletion strains, locus YHR030C, strain SLT2, stronger effect = lower value
[7] = S. cerevisiae deletion strains, locus YHR087W, strain rtc3, stronger effect = lower value
[8] = S. cerevisiae deletion strains, locus YJR043C, strain POL32, stronger effect = lower value
[9] = S. cerevisiae deletion strains, locus YJR075W, strain HOC1, stronger effect = lower value
[10] = S. cerevisiae deletion strains, locus YLR039C, strain RIC1, stronger effect = lower value
[11] = S. cerevisiae deletion strains, locus YLR058C, strain SHM2 (second series), stronger effect = lower value
[12] = S. cerevisiae deletion strains, locus YLR085C, strain ARP6, stronger effect = lower value
[13] = S. cerevisiae deletion strains, locus YLR262C, strain YPT6, stronger effect = lower value
[14] = S. cerevisiae deletion strains, locus YML094W, strain GIM5, stronger effect = lower value
[15] = S. cerevisiae deletion strains, locus YMR219W, strain ESC1, stronger effect = lower value
[16] = S. cerevisiae deletion strains, locus YMR263W, strain SAP30, stronger effect = lower value
[17] = S. cerevisiae deletion strains, locus YNL153C, strain GIM3, stronger effect = lower value
[18] = S. cerevisiae deletion strains, locus YNL298W, strain CLA4 (second series), stronger effect = lower value
[19] = S. cerevisiae deletion strains, locus YNL322C, strain KRE1, stronger effect = lower value
[20] = S. cerevisiae deletion strains, locus YNR030W, strain Alg12, stronger effect = lower value
[21] = S. cerevisiae deletion strains, locus YPL055C, strain LGE1, stronger effect = lower value
[22] = S. cerevisiae deletion strains, locus YPL241C, strain CIN2, stronger effect = lower value
[23] = S. cerevisiae deletion strains, locus YPR135W, strain CTF4, stronger effect = lower value
[24] = S. cerevisiae strains, strain wild type, stronger effect = lower value

Measured: normalized growth

S=C1NC2(CCCCC2)NN1c1ccccc1
inactive: [2] 0.92 | [3] 0.836 | [7] 0.987 | [8] 0.94 | [9] 0.908 | [11] 0.98 | [15] 0.956 | [19] 0.988
active: [1] 0.869 | S. cerevisiae deletion strains, locus YCL061C, strain MRC1, stronger effect = lower value 0.892 | [4] 0.14 | [5] 0.761 | [6] 0.1 | S. cerevisiae deletion strains, locus YKL190W, strain CNB1, stronger effect = lower value 0.0617 | [10] 0.116 | [12] 0.0768 | [13] 0.114 | [14] 0.0764 | [16] 0.895 | [17] 0.884 | [18] 0.0996 | [20] 0.0942 | S. cerevisiae deletion strains, locus YOL006C, strain TOP1, stronger effect = lower value 0.088 | [21] 0.759 | [22] 0.0946 | [23] 0.223 | [24] 0.0726

O=C1NN(c2ccccc2)C(=S)Nc2ccccc21
inactive: [1] 1 | S. cerevisiae deletion strains, locus YBR229C, strain ROT2, stronger effect = lower value 1.01 | [2] 0.988 | [3] 0.994 | [4] 1.01 | [5] 0.986 | [6] 0.986 | [7] 1 | S. cerevisiae deletion strains, locus YJL187C, strain SWE1, stronger effect = lower value 0.988 | [8] 0.997 | [9] 0.994 | [10] 0.994 | [11] 1 | [12] 0.984 | [13] 0.999 | [14] 0.987 | [15] 0.999 | [16] 0.996 | S. cerevisiae deletion strains, locus YMR307W, strain GAS1, stronger effect = lower value 0.965 | [17] 0.978 | [18] 1.01 | [19] 1.01 | [20] 1 | [21] 1.02 | [22] 0.98 | [23] 0.979 | [24] 1.01

Cc1ccc(S(=O)(=O)Nc2nc(-c3ccc(C)c(Cl)c3)c(C)s2)cc1
inactive: S. cerevisiae deletion strains, locus YAR019C, strain CDC15, stronger effect = lower value 0.994 | S. cerevisiae deletion strains, locus YBL105C, strain PKC1, stronger effect = lower value 0.99 | S. cerevisiae deletion strains, locus YBR135W, strain CKS1, stronger effect = lower value 0.98 | S. cerevisiae deletion strains, locus YBR136W, strain MEC1, stronger effect = lower value 0.991 | S. cerevisiae deletion strains, locus YBR160W, strain CDC28, stronger effect = lower value 0.988 | S. cerevisiae deletion strains, locus YDL017W, strain CDC7, stronger effect = lower value 0.991 | S. cerevisiae deletion strains, locus YDL028C, strain MPS1, stronger effect = lower value 0.988 | [2] 0.989 | S. cerevisiae deletion strains, locus YDL108W, strain KIN28, stronger effect = lower value 0.993 | S. cerevisiae deletion strains, locus YDL132W, strain cdc53, stronger effect = lower value 0.983 | S. cerevisiae deletion strains, locus YDL214C, strain PRR2, stronger effect = lower value 0.989 | S. cerevisiae deletion strains, locus YDR052C, strain DBF4, stronger effect = lower value 0.983 | S. cerevisiae deletion strains, locus YDR054C, strain cdc34, stronger effect = lower value 0.989 | S. cerevisiae deletion strains, locus YDR226W, strain ADK1, stronger effect = lower value 0.985 | S. cerevisiae deletion strains, locus YDR477W, strain SNF1, stronger effect = lower value 1.04 | S. cerevisiae deletion strains, locus YER123W, strain YCK3, stronger effect = lower value 1.02 | S. cerevisiae deletion strains, locus YER133W, strain GLC7, stronger effect = lower value 1.02 | S. cerevisiae deletion strains, locus YFL009W, strain cdc4, stronger effect = lower value 0.989 | S. cerevisiae deletion strains, locus YFL029C, strain CAK1, stronger effect = lower value 0.998 | S. cerevisiae deletion strains, locus YFR003C, strain YPI1, stronger effect = lower value 0.992 | S. cerevisiae deletion strains, locus YFR019W, strain FAB1, stronger effect = lower value 1.02 | S. cerevisiae deletion strains, locus YFR028C, strain CDC14, stronger effect = lower value 0.99 | S. cerevisiae deletion strains, locus YGR040W, strain KSS1, stronger effect = lower value 1.02 | S. cerevisiae deletion strains, locus YGR092W, strain DBF2, stronger effect = lower value 1.01 | S. cerevisiae deletion strains, locus YHR205W, strain SCH9, stronger effect = lower value 0.942 | S. cerevisiae deletion strains, locus YIL147C, strain SLN1, stronger effect = lower value 0.983 | S. cerevisiae deletion strains, locus YJL128C, strain PBS2, stronger effect = lower value 0.925 | S. cerevisiae deletion strains, locus YJL157C, strain FAR1, stronger effect = lower value 1.02 | S. cerevisiae deletion strains, locus YJR016C, strain ILV3, stronger effect = lower value 0.979 | S. cerevisiae deletion strains, locus YJR066W, strain TOR1 (second series), stronger effect = lower value 1.04 | S. cerevisiae deletion strains, locus YKL048C, strain ELM1, stronger effect = lower value 0.986 | S. cerevisiae deletion strains, locus YKL067W, strain YNK1, stronger effect = lower value 0.997 | S. cerevisiae deletion strains, locus YKL101W, strain HSL1, stronger effect = lower value 0.981 | S. cerevisiae deletion strains, locus YKL193C, strain SDS22, stronger effect = lower value 0.986 | S. cerevisiae deletion strains, locus YKL203C, strain TOR2, stronger effect = lower value 1.08 | S. cerevisiae deletion strains, locus YLR133W, strain CKI1, stronger effect = lower value 0.995 | S. cerevisiae deletion strains, locus YLR403W, strain SFP1, stronger effect = lower value 1.02 | S. cerevisiae deletion strains, locus YML070W, strain DAK1, stronger effect = lower value 0.99 | S. cerevisiae deletion strains, locus YMR001C, strain CDC5, stronger effect = lower value 0.988 | S. cerevisiae deletion strains, locus YMR205C, strain PFK2 (second series), stronger effect = lower value 0.987 | S. cerevisiae deletion strains, locus YMR277W, strain FCP1, stronger effect = lower value 0.992 | S. cerevisiae deletion strains, locus YNL006W, strain LST8, stronger effect = lower value 0.981 | S. cerevisiae deletion strains, locus YNL020C, strain ARK1, stronger effect = lower value 0.996 | S. cerevisiae deletion strains, locus YNL161W, strain CBK1, stronger effect = lower value 0.992 | S. cerevisiae deletion strains, locus YNL207W, strain RIO2, stronger effect = lower value 0.996 | S. cerevisiae deletion strains, locus YNL222W, strain SSU72, stronger effect = lower value 0.996 | S. cerevisiae deletion strains, locus YNL307C, strain MCK1 (second series), stronger effect = lower value 0.982 | S. cerevisiae deletion strains, locus YOL078W, strain AVO1, stronger effect = lower value 0.991 | S. cerevisiae deletion strains, locus YOL136C, strain PFK27, stronger effect = lower value 0.987 | S. cerevisiae deletion strains, locus YOR061W, strain CKA2, stronger effect = lower value 1.02 | S. cerevisiae deletion strains, locus YOR119C, strain RIO1, stronger effect = lower value 1.05 | S. cerevisiae deletion strains, locus YOR329C, strain SCD5, stronger effect = lower value 0.985 | S. cerevisiae deletion strains, locus YPL031C, strain PHO85, stronger effect = lower value 1.02 | S. cerevisiae deletion strains, locus YPL153C, strain RAD53, stronger effect = lower value 1.01 | S. cerevisiae deletion strains, locus YPL204W, strain HRR25, stronger effect = lower value 1.03 | S. cerevisiae deletion strains, locus YPL209C, strain IPL1, stronger effect = lower value 0.986 | S. cerevisiae deletion strains, locus YPR025C, strain CCL1, stronger effect = lower value 0.985 | S. cerevisiae deletion strains, locus YPR106W, strain ISR1, stronger effect = lower value 0.992 | S. cerevisiae deletion strains, locus YPR111W, strain DBF20, stronger effect = lower value 0.987 | S. cerevisiae deletion strains, strain NNK1, stronger effect = lower value 0.995 | S. cerevisiae deletion strains, strain TSCII, stronger effect = lower value 0.994
active: [6] 1.77 [resistant] | S. cerevisiae deletion strains, locus YHR079C, strain IRE1, stronger effect = lower value 2.3 [resistant] | S. cerevisiae deletion strains, locus YJL095W, strain BCK1, stronger effect = lower value 1.77 [resistant] | S. cerevisiae deletion strains, locus YLR113W, strain HOG1, stronger effect = lower value 1.41 [resistant] | S. cerevisiae deletion strains, locus YOR231W, strain MKK1, stronger effect = lower value 2.03 [resistant] | S. cerevisiae deletion strains, locus YPL256C, strain CLN2, stronger effect = lower value 1.74 [resistant]
